# Bioassay records as filed in PubChem BioAssay.
# DT40 TDP1 CPT – DT40-hTDP1 cell growth loss with CPT; chicken DT40 Tdp1-/-;hTDP1 cells + 20 nM CPT, ATP luminescence, 48 h; Potency, µM (doses to about 46.2 µM), without a hit: at the highest dose activity change, negative = growth inhibition, most hits filed as inhibitors; 420,000 tested, 12% active; note: potency is the fitted concentration of half-maximal effect; % is set by controls: 0 for no effect and ±100 for the full control effect; nearly all actives have a fitted effect of over 55% in size
#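 Chicken DT40 Tdp1-/- cells complemented with human TDP1, 400 cells/well, exposed to compounds plus 20 nM camptothecin for at least 48 h at 37 C; viability read as ATP content by CellTiter-Glo luminescence.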
# HepG2 tox – kills HepG2 cells in TGF-b inhibitor counter-screen; HepG2 CAGA-GFP viability, ATP luminescence, 18 h; Potency, µM (highest dose often 46.1 µM), for inactives: at the highest dose activity change, negative = cytotoxicity, usual class: cytotoxic; 410,000 tested, 0.76% active; note: potency is the fitted concentration of half-maximal effect
#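 HepG2 CAGA-GFP cells (1000/well, DMEM with 1% FBS) received compound, then TGF-beta at 500 pg/mL final, and were incubated 18 hours at 37 degrees C. Viability was read by CellTiter-Glo luminescence. Media-only wells were set as complete cell-killing and DMSO as no toxicity.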
# DT40 TDP1 no CPT – qHTS for Inhibitors of human tyrosyl-DNA phosphodiesterase 1 (TDP1): qHTS in cells in absence of CPT; DT40 Tdp1-/- hTDP1 cells, no CPT, ATP luminescence, 48 h; 420,000 tested, 15% active; Potency, µM (top dose mostly 46.2 µM), for the others: at the highest dose activity change, negative = growth inhibition, actives largely listed as inhibitors; AID 686978, 2013; note: potency is the fitted concentration of half-maximal effect; % is set by controls: 0 for no effect and ±100 for the full control effect; nearly all actives have a fitted effect of over 55% in size
#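 DT40 Tdp1-/-;hTDP1 cells, no CPT (DMSO vehicle only), 400 cells/well; compounds pin-transferred; ≥48 hr, 37 °C; CellTiter-Glo 30 min RT dark, luminescence read.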
# TDP1 block – TDP1 (human) enzyme inhibition; Q9NUW8; recombinant TDP1, AlphaScreen DNA substrate cleavage; Potency, µM (highest dose often 130 µM), inactives show top-dose activity change, negative = inhibition, usual class: inhibitors; 350,000 tested, 0.28% active; AID 485290; note: potency is the fitted concentration of half-maximal effect; % is set by controls: 0 for no effect and ±100 for the full control effect; nearly all actives have a fitted effect of over 40% in size
# Target sequence (Q9NUW8 whole entry, looked up): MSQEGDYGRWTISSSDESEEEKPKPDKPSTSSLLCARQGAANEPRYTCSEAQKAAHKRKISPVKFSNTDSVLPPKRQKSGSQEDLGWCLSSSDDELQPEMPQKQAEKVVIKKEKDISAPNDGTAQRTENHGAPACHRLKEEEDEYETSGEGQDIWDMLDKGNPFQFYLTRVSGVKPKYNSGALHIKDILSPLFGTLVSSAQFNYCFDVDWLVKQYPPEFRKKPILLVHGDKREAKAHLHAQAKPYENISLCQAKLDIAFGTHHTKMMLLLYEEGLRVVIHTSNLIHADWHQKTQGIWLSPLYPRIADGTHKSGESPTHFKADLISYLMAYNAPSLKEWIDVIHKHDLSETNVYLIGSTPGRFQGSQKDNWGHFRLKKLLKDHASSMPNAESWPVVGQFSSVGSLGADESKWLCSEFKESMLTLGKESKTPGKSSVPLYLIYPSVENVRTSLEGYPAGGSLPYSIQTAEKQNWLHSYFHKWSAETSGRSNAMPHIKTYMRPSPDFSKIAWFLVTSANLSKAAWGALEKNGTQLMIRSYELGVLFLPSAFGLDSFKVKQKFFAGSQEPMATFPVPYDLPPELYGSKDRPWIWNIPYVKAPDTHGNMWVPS
#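 Here, a 5' biotin and 3' phosphotyrosine-FITC DNA oligonucleotide reports Tdp1 activity: intact substrate bridges AlphaScreen beads, while cleavage leaves a 3' phosphate and drops signal. All incubations at room temperature.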
# TGFb SMAD3 inh – inhibitors of TGF-b signaling | 410,000 tested, 1.2% active | Potency, µM (doses to about 46.1 µM), without a hit: at the highest dose activity, negative = inhibition, usual class: inhibitors | HepG2 CAGA-GFP TGF-b/SMAD3 reporter, GFP fluorescence, 18 h; TGF-beta stimulated, 500 pg/mL final | AID 588855; note: potency is the fitted concentration of half-maximal effect; % is set by controls: 0 for no effect and ±100 for the full control effect; nearly all actives have a fitted effect of over 65% in size
#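 HEPG2 CAGA-GFP, 1000 cells/well; 2 h settle, 37 C; cpd via pin tool; TGF-b 500 pg/mL final; 18 h, 37 C; GFP imaging ex488/em500-530; %Activity normalised to -TGF-b and +DMSO controls; CRC fit, curve class.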
# IL-1B inflam inh – inflammasome signaling inhibition, IL-1 beta readout | THP-1 LPS/ATP IL-1B secretion, AlphaLISA, 16 h; hits give low values | activity change, % at 57.5 µM | 360,000 tested, 4.7% active; in the data active = activity change below about -50%; inconclusive = mostly about -30% to -49%; note: % is set by controls: 0 for no effect and ±100 for the full control effect
#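 THP-1 cells pretreated 1 hr with compounds (up to 57.5 uM final), then stimulated with LPS (250 ng/mL final) plus ATP (1.25 mM final); secreted IL-1B measured by AlphaLISA after 16 hr, decreased signal indicating inhibition.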
# Starred values were filed as active, the others as inactive; ? = inconclusive; . = not tested or not shown; ! = not confirmed by another sample. Shown are actives, neighbours in structure and some others; about 19% of the full set was active somewhere. Unless noted, calls come from the whole dose curve; as a rule, active = well fitted curve in the direction sought with a large enough effect; inconclusive = small, poorly fitted or top-dose-only effect, or another doubt; inactive = no such curve, though single readings can be large; an effect the other way counts as inactive or inconclusive.
SMILES,DT40 TDP1 CPT,HepG2 tox,DT40 TDP1 no CPT,TDP1 block,TGFb SMAD3 inh,IL-1B inflam inh
O=C(Nc1ccncc1)c1ccc(Cl)c(S(=O)(=O)N2CCCC2)c1,?,-24%,26µM*,-5%,-11%,52
COc1ccc(C(=O)N2CCN(c3ccccc3OC)CC2)cc1,-1%,-15%,-1%,2%,-23%,7
Cc1[nH]n(C(N)=S)c(=O)c1N=Nc1ccccc1C(F)(F)F,?,-30%,15µM*,.,-46%,-7
O=C(COc1ccc(S(=O)(=O)NC2CCCCC2)cc1)N1CCN(c2ccc(F)cc2)CC1,16µM*,0%,21µM*,6%,?,-21
CCCCC(=O)NC(NC(=S)N1CCCCCC1)C(Cl)(Cl)Cl (stereo not given),13µM*,3%,13µM*,0%,-4%,-5
NS(=O)(=O)c1nn2cc(-c3ccccc3)nc2s1,.,.,.,11%,.,.
CCOC(=O)C1CCN(S(=O)(=O)c2ccc3c(c2)NC(=O)C(C)C(=O)N3)CC1 (stereo not given),-12%,-20%,23µM*!,9%,-25%,41
O=C(Nc1ccccc1N1CCN(C(=O)c2ccccc2)CC1)c1ccc(Cl)cc1,?,-17%,23µM*,0%,-4%,?
O=c1c2ccccc2nc2c3ccccc3c(NCc3ccco3)nn12,?,-9%,21µM*,-4%,4%,18
O=C(Nc1ccc(N2CCOCC2)c(S(=O)(=O)Nc2ccc(Cl)cc2)c1)c1cnccn1,16µM*,-11%,18µM*,3%,-13%,-17
CCOC(=O)c1noc2nc(C)n(CC(=O)Nc3cccc(OC)c3)c(=O)c12,2%,-24%,4%,3%,12%,.
CCOC(=O)N1CCN(C(=O)C[C@@H]2C[C@@]3(C(=O)OCC)CCC=C3N(CCC3=CCCCC3)C2=O)CC1,?,.,?,.,.,0
COc1ccc(CN2CCC(n3nccc3NC(=O)C3CC3)CC2)c(Cl)c1OC,-8%,-26%,-21%,6%,-21%,0
COC(=O)c1cc(OC)c(OC)cc1NC(=O)c1ccc(Br)o1,-1%,-8%,-27%,.,-9%,?
COc1ccccc1NC(=O)C1=C(C)Nc2nc(CCCO)nn2C1c1cccc(O)c1 (stereo not given),-2%,4%,-16%,.,-8%,.
COc1ccc(OC)c(-c2c3cc(O)c(=O)cc-3oc3cc(O)c(O)cc23)c1,?,-19%,?,9%,?,45
COCCCNC(=O)c1sc2nc(C)c(C(=O)Nc3ccc(Cl)cc3)c(-c3ccc(Br)cc3)c2c1N,?,-23%,-23%,6%,-22%,.
Cc1cc2cc(CCNC(=O)c3ccc(C)c([N+](=O)[O-])c3)c(=O)[nH]c2cc1C,?,0%,13µM*,4%,-1%,-4
COC(=O)[C@]1(Cc2ccccc2)N[C@H](CN(C)S(=O)(=O)c2ccc(F)cc2)[C@@H]2C(=O)N(C)C(=O)[C@@H]21,-5%,-8%,-4%,2%,6%,6
CS(=O)(=O)N1CCc2cc(S(=O)(=O)NCc3ccccc3Cl)ccc21,-24%,-16%,-29%,4%,?,.
Cc1ccc(CNc2ccc3nnc(-c4ccccc4)n3n2)cc1,3.7µM*,-2%,2.3µM*,3%,6%,22
COc1cc2c(ccc3cc(OC)c(OC)c(O)c32)cc1O,7.3µM*,-18%,9.2µM*,.,7%,-6
COCC(=O)N1CCC2(CC1)CCN(C(=O)Nc1cccc(C#N)c1)CC2,-8%,.,-11%,.,.,.
CC1CCN(C(=O)CN2CCSc3ccc(S(=O)(=O)N(C)C)cc32)CC1,.,0%,.,2%,-10%,.
COc1cc(/C=C/[N+](=O)[O-])ccc1OCc1cccc(C(=O)O)c1,16µM*,-40%,16µM*,.,?,-97*
SMILES,DT40 TDP1 CPT,HepG2 tox,DT40 TDP1 no CPT,TDP1 block,TGFb SMAD3 inh,IL-1B inflam inh
Cc1ccc(C)c(N2CCN(C(=O)NCc3noc4ccccc34)CC2)c1,?,-26%,?,5%,-9%,.
CC(C)(CO)CNc1ccn2nccc2n1,13µM*,-31%,?,.,-21%,-79*
O=C(N/N=C/c1ccc[nH]1)c1cc(-c2cccs2)nc2ccccc12,?,-36%,21µM*,10%,-10%,15
Cc1ccc(CC(=O)O/N=C(\N)Cc2ccc([N+](=O)[O-])cc2)cc1,7%,2%,-27%,5%,-4%,-10
Cc1nn(-c2cccc(Cl)c2)nc1C(=O)Nc1cccc(C(=O)NC2CC2)c1,?,1%,10µM*,1%,20%,0
CCOC(=O)c1cc2[nH]c3ccccc3c2[n+](-c2ccc([N+](=O)[O-])cc2)c1C,?,-28%,?,0%,-22%,0
COc1ccc2c(Sc3ccccc3)c(C(=O)NCCCN3CCCCC3)[nH]c2c1,?,-106%,18µM*,9%,.,.
COCCCNC(=S)N1CCN(c2nc(C)nc3sc4c(c23)CCCC4)CC1,16µM*,-31%,?,.,?,-13
O=S(=O)(CCN(CCS(=O)(=O)C(F)(F)F)CC1CCCO1)C(F)(F)F (stereo not given),2.3µM*,-16%,2.3µM*,0%,-8%,-6
O=C1CN(/N=C/c2ccc([N+](=O)[O-])o2)C(=O)N1,21µM*,-25%,16µM*,-8%,-3%,14
CC/C(=C\c1ccccc1)c1cccc2oc3ccccc3c12,?,-35%,?,.,?,.
CC(OC(=O)CCc1nc2ccccc2c(=O)[nH]1)C(=O)Nc1ncc(Cl)cc1Cl (stereo not given),-21%,-4%,-5%,0%,-2%,-77*
CCOC(=O)c1ccccc1O,3%,.,14%,.,.,.
CCOC(=O)C1(C)CCN1C(=O)c1cc(-c2ccc(Cl)cc2)oc1C (stereo not given),18µM*,-33%,5.2µM*,.,1%,-103*
